Laboratory results taken from PubChem BioAssay (Tox21).
Inconclusive results are not listed. Calls of active or inactive are those of the source. Calls come from the whole dose curve; as a rule, active = well fitted cell-killing curve with a large enough effect in the repeat runs; inconclusive = weak or mixed curves, or effect the other way; inactive = no such curve, though single readings can be large or run the other way.

assay: qHTS assay to identify small molecule antagonists of the retinoid-related orphan receptor gamma (ROR-gamma) signaling pathway - cell viability counter screen (AID 1159520); conditions: Tet-on RORgamma CHO cells viability, ATP luminescence, 16 h; series mostly up to 92.4 µM; note: nearly all actives have a fitted effect of over 50% in size
From the text: U.S. Tox21 Program National Center for Advancing Translational Sciences [NCATS] NIH Chemical Genomics Center [NCGC] U.S. Environmental Protection Agency [EPA] National Institutes of Environmental Health Sciences [NIEHS] National Toxicology Program [NTP] U.S. Food and Drug Administration [FDA] Tox21 Assay Overview: Nuclear steroid hormone receptors are involved in many biological processes including inflammatory responses, cell proliferation, and apoptosis. Environmental factors or compounds disrupting these nuclear receptor pathways and gene expression may promote susceptibility to immunotoxicants and autoimmune diseases. One important group of these expression factors are the retinoid-related orphan receptors. To assess compounds that may interfere with the retinoid-related orphan receptor gamma (ROR-gamma) transcription factor, a cell-based luciferase assay was used. The CHO cell-based assay utilizes a TET-inducible ROR expression factor and ROR response element-LUC reporter gene. Reporter gene activity was induced using Doxycycline Hyclate and measured after 16 hr incubation. Tet-on ROR gamma CHO cells were used to screen against the Tox21 10K compound library for cytotoxicity by measuring the viability of the cells based on the quantitation of the ATP.
Tox21 Assay Protocol Summary: Tet-on ROR gamma CHO cells were dispensed at 1,000 cells in 4 uL of culture medium per well into white wall/solid bottom 1536-well plates using a Multidrop Combi (Thermo Scientific, Waltham, MA) dispenser. Following incubation at 37 C and 5% CO2 for 4 hr, 23 nL of compounds dissolved in DMSO, positive controls or DMSO only were transferred by a Pintool station (Kalypsys, San Diego, CA) and after 2 hr incubation at 37 C, one ul of 1 uM (final concentration) of Doxycycline Hyclate was added to all the wells by using a Flying Reagent Dispenser (FRD) (Aurora Discovery, San Diego, CA). After 16 hr incubation at 37 C and 5% CO2, 5 uL of CellTiter-Glo reagent (Promega Corporation, Madison, WI) was added to each assay plate using FRD. After 30 min incubation at room temperature, luminescence was quantified on a ViewLux plate reader (Perkin Elmer, Waltham, MA).

| Structure (SMILES) | outcome |
| --- | --- |
| CCCCC(C=O)CC (stereo not given) | inactive |
| CC1(C)NC(=O)NC1=O | inactive |
| O=c1[nH]cnc2[nH]ncc12 | inactive |
| Clc1ccccn1 | inactive |
| CCNC(=S)NCC | inactive |
| CC(=O)c1ccc(O)cc1 | inactive |
| NCCCCCCN | inactive |
| CCCCCCCCCCCCCCCCO | inactive |
| CCCCCCCCCCO | inactive |
| c1ccc2c(c1)Cc1ccccc1-2 | inactive |
| CC1(C)OC[C@@H]2O[C@@]3(C(=O)O)OC(C)(C)O[C@H]3[C@@H]2O1 | inactive |
| Cc1ccc2ncccc2c1 | inactive |
| CNC(=S)N(C)C | inactive |
| CC(=O)OCCOC(C)=O | inactive |
| C=CC(=O)OCCC(=O)O | inactive |
| CC(C)CC(C)O (stereo not given) | inactive |
| Cc1ccc([N+](=O)[O-])cc1S(=O)(=O)O | inactive |
| CC(C)OP(=O)(CP(=O)(OC(C)C)OC(C)C)OC(C)C | inactive |
| CC(O)CC(C)(C)O (stereo not given) | inactive |
| CC(C)OC(=O)COc1ccc(Cl)cc1Cl | inactive |

| Structure (SMILES) | outcome |
| --- | --- |
| COCCCN | inactive |
| Nc1nc(N)nc(-c2ccccc2)n1 | inactive |
| C=C(C)[C@H]1CC=C(C)C(=O)C1 | inactive |
| CNC(=O)Oc1ccc2c(c1)[C@]1(C)CCN(C)[C@@H]1N2C | inactive |
| CN(C)c1ccc(O)c2c1C[C@H]1C[C@H]3[C@H](N(C)C)C(=O)C(C(N)=O)=C(O)[C@@]3(O)C(=O)C1=C2O | inactive |
| CCCCCCCCCCN | inactive |
| Brc1ccc(Br)c(Br)c1 | inactive |
| CCOCCOCCOCCO | inactive |
| COc1ccc(C)cc1N | inactive |
| O=C(O)/C=C/C(=O)O | inactive |
| CCO[Si](CCCN)(OCC)OCC | inactive |
| CCCCCCC=O | inactive |
| C=CC(C)CCCC(C)(C)O (stereo not given) | inactive |
| CCCCCC(=O)O | inactive |
| CC1(C)CC(N)CC(C)(CN)C1 (stereo not given) | inactive |
| C=C(C)CNCC | inactive |
| COc1ccc(N)c(C)c1 | inactive |
| CCCCOC(=O)c1ccc(N)cc1 | inactive |
| O=C1c2ccccc2CCc2ccccc21 | inactive |
| CCc1ccccc1CC | inactive |
